# For some of these results: Entries with a potency or affinity are not part of this list.
# Legend:
# Parameters in all cases: scale not given: direction of the effect not stated beside the values
# [1] = target: Protein translocase subunit SecA (Escherichia coli (strain K12)) (UniProt P10408); test: Assay to Identify E. coli SecA ATPase Inhibitors; type: functional; conditions: 30 µM
# [2] = target: T1, Ubiquitin-activating enzyme e1, putative (Leishmania donovani (strain BPK282A1)) (UniProt E9BSI1); test: Leishmania donovani Ubiquitin Activating Enzyme (LdE1); type: functional; conditions: 30 µM
# T1 sequence (whole entry): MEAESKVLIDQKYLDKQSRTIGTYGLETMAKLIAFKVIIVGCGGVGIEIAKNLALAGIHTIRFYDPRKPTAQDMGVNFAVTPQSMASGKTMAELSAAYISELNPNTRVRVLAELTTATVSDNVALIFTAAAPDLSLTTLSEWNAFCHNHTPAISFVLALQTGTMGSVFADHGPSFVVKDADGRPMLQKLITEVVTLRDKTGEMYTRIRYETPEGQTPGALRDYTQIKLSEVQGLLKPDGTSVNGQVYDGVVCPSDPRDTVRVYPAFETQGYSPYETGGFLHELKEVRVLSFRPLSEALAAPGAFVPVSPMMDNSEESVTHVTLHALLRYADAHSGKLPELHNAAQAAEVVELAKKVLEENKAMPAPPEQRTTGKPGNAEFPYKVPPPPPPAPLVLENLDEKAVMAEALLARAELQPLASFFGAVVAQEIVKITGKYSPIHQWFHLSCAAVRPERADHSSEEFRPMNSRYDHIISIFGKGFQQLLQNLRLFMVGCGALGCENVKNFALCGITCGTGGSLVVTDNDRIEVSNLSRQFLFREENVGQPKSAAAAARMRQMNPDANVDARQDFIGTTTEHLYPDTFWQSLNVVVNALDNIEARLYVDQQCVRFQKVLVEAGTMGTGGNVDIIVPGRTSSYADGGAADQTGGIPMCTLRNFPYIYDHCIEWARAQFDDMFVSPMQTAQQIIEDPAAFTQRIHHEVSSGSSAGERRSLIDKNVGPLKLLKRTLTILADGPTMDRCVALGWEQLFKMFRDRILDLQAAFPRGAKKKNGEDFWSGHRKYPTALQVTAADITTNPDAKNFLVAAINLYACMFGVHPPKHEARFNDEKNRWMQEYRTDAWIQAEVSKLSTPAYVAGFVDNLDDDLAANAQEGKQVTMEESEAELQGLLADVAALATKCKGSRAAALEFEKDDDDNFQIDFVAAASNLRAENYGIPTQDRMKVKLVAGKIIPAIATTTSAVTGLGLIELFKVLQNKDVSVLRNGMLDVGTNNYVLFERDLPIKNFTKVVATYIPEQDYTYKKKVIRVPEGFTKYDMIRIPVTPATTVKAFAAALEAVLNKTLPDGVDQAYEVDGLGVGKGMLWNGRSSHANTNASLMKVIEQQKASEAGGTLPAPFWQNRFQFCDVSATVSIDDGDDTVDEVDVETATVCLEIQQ
# [3] = target: AMP-activated protein kinase, AMPK (Homo sapiens) (UniProt P54646+O43741+P54619+Q9UGJ0+Q9Y478+Q13131+Q9UGI9); test: AMP-dependent Kinase enzyme assay. An in vitro enzyme assay that detects ADP turnover that is directly proportional to AMPK activity. This uses naive AMPK that is activated during the assay with MK-8722; type: functional; conditions: 30 µM
# [4] = target: Sialic acid-binding Ig-like lectin 9 (Homo sapiens) (UniProt Q9Y336); test: Hs-Siglec9 ALPHAscreen SOP 20170721; conditions: 10 µM
# Trypanosoma cruzi = test: Trypanosoma cruzi phosphomannomutase and mannose-1-phosphate guanylyltransferase assay; type: functional; conditions: 10 µM
# [5] = target: T2, Arginase-2, mitochondrial (Homo sapiens) (UniProt P78540); test: in vitro enzyme assay to detect the production of urea directly proportional to the activity of Arginase II; type: functional; conditions: 33.3 µM; note: in the data most compounds retested in dose-response had high values
# T2 sequence (whole entry): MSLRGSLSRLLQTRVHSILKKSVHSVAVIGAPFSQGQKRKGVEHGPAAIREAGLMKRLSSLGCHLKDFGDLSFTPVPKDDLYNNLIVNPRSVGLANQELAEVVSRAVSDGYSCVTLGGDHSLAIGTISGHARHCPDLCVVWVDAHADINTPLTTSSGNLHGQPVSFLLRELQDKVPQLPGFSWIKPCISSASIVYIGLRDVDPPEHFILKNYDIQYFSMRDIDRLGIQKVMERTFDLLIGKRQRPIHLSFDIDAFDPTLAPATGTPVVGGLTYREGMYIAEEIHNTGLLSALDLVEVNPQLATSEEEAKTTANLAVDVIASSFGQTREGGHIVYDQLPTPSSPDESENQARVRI
# [6] = target: T3, Proteasome subunit beta (Trypanosoma cruzi) (UniProt O96673); test: Trypanosoma cruzi proteasome chymotrypsin-like activity (TcProtChymo) assay.; note: in the data most compounds retested in dose-response had high values; type: functional; conditions: 9.37 µM
# T3 sequence (whole entry): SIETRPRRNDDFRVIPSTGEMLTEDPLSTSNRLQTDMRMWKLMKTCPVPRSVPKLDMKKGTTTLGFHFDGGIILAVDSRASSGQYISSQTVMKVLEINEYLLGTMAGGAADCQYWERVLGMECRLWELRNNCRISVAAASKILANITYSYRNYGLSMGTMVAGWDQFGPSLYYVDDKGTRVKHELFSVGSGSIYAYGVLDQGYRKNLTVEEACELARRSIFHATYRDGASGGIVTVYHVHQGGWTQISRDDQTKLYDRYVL
# Homo sapiens = species on record: Homo sapiens; test: To identify inhibition of the IFN signalling (Jak-Stat) pathway via expression of an eGFP reporter gene under the control of an IFN-stimulated response element (ISRE) containing MxA promoter.; type: functional; conditions: 30 µM
# [7] = target: T4, Tyrosyl-tRNA synthetase, putative (Trypanosoma cruzi (strain CL Brener)) (UniProt Q4DSP6); test: Trypanosoma cruzi tyrosyl tRNA synthetase (TcYRS) _High Tyrosine SOP; type: functional; conditions: 30 µM; note: in the data most compounds retested in dose-response had high values
# T4 sequence (whole entry): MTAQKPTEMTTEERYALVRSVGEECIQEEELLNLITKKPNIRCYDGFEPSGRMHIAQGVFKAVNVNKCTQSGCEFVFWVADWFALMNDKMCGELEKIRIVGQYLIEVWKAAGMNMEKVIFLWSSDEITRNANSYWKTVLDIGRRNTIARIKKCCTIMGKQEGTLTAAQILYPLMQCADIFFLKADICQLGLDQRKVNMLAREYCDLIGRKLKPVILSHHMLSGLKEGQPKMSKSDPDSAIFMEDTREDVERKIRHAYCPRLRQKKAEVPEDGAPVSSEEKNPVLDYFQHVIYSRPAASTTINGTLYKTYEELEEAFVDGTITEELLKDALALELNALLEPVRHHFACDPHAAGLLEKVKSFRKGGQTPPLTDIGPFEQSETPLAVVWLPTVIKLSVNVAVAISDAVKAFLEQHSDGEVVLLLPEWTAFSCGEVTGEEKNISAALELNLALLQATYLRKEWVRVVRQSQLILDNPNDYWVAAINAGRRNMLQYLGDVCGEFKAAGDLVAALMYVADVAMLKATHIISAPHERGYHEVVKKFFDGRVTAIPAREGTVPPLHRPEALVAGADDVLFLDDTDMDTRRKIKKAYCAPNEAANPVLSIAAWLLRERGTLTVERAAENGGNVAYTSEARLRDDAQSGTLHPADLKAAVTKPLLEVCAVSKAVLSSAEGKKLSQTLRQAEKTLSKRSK
# [8] = target: T4, Tyrosyl-tRNA synthetase, putative (Trypanosoma cruzi (strain CL Brener)); test: Trypanosoma cruzi tyrosyl tRNA synthetase (TcYRS) SOP; type: functional; conditions: 30 µM
# [9] = target: Chromo domain-containing protein 1 (Saccharomyces cerevisiae (strain ATCC 204508 / S288c) (Baker's yeast)) (UniProt P32657); test: ScCHD-1 Enzyme Inhibition Assay; type: functional; conditions: 30 µM; note: in the data most compounds retested in dose-response had high values
# Sequence of Chromo domain-containing protein 1 (Saccharomyces cerevisiae (strain ATCC 204508 / S288c) (Baker's yeast)) (P32657 whole entry, the tested form may be a part): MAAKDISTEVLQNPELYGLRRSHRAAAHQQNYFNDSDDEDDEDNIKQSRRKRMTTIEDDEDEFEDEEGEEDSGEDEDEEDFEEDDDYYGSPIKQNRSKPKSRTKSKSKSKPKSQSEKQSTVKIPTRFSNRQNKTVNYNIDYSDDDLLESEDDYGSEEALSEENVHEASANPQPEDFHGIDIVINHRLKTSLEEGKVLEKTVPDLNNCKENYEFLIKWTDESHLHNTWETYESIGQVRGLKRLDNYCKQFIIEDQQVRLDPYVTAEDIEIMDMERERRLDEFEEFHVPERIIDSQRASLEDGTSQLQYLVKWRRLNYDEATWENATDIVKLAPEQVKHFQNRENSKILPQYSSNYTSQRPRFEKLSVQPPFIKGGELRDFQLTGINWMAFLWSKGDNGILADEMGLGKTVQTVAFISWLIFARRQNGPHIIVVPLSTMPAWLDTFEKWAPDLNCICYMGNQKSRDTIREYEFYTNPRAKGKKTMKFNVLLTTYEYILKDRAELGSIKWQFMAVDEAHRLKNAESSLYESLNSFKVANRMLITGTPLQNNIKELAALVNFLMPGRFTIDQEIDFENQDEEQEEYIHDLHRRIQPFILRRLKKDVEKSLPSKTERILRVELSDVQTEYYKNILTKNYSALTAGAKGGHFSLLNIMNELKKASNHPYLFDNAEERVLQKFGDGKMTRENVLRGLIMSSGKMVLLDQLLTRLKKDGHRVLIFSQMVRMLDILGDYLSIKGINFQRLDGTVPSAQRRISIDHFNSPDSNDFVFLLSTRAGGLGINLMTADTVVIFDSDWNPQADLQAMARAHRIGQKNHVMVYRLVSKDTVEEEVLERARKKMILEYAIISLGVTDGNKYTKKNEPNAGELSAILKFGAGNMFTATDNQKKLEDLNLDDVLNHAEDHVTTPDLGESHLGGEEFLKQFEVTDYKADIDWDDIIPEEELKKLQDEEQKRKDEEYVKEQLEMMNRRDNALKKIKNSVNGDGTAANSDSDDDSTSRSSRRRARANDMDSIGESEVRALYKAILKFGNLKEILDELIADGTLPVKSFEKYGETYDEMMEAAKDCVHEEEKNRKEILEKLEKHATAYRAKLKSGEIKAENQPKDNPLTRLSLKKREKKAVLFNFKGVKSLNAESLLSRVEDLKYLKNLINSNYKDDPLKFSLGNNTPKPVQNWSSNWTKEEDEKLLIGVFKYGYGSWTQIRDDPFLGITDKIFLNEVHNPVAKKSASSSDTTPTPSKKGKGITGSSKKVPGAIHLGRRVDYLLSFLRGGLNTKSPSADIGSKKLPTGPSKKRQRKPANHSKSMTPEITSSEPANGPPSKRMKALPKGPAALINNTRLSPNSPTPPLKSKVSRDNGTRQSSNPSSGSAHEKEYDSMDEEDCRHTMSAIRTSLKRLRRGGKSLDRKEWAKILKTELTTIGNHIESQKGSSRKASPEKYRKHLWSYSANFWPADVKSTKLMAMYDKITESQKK
# Sequence of Protein translocase subunit SecA (Escherichia coli (strain K12)) (P10408 whole entry): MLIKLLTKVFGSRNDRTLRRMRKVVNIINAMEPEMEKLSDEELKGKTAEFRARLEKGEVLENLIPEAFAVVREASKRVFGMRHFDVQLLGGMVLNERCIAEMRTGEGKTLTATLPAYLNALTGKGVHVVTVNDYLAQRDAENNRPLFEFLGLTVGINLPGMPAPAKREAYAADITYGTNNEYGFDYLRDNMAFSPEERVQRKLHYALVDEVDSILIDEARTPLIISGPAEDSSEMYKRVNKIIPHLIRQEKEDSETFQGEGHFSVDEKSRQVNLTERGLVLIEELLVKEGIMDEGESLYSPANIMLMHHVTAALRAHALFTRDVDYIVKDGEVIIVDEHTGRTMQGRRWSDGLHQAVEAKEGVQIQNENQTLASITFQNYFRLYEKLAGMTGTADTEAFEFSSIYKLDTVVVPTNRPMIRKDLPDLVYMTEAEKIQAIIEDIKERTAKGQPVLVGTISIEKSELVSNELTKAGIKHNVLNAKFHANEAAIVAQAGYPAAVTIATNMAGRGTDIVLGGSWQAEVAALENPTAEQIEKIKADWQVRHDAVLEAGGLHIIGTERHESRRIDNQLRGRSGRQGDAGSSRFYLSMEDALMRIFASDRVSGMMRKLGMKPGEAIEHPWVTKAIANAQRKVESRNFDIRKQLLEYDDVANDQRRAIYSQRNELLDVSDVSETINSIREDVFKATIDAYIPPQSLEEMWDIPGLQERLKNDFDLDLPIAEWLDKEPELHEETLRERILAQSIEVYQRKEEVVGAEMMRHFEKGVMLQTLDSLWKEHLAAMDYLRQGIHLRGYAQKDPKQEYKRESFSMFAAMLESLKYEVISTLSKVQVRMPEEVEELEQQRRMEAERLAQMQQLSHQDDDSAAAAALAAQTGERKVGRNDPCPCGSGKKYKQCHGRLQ
# Sequence of Sialic acid-binding Ig-like lectin 9 (Homo sapiens) (Q9Y336 whole entry): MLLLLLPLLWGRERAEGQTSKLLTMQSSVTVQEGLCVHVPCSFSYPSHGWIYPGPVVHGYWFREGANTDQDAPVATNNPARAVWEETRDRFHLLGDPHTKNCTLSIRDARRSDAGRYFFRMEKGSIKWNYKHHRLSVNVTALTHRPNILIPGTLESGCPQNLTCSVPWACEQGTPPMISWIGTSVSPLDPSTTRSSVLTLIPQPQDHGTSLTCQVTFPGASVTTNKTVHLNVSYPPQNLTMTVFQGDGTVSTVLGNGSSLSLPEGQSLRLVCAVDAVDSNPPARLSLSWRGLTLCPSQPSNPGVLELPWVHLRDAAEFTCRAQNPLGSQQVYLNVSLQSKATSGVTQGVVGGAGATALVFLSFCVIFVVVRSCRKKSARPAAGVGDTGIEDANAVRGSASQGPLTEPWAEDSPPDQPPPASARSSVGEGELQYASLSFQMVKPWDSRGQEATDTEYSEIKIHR
Compound,Percent Effect [1] [%],Percent Effect [2] [%],Percent Effect [3] [%],Percent Effect [4] [%],Percent Effect (Trypanosoma cruzi) [%],Percent Effect [5] [%],Percent Effect [6] [%],Percent Effect (Homo sapiens) [%],Percent Effect [7] [%],Percent Effect [8] [%],Percent Effect [9] [%]
CN(C)c1ncnc2c1CCN(CC1CCCC1)CC2,-3.48,5.41,5.95,-2.79,-3.81,-4.14,15.1,-8.91,4.32,15.4,1.8
CCc1noc(C(C)N2CCC(NC(=O)c3ccc(C)s3)CC2)n1 (stereo not given),-3.18,7.79,2.15,19.9,2.65,2.76,12.3,17.6,4.3,11.1,-0.98
CN(CCNC(=O)Nc1ccncc1)C1CCCCC1,-4.37,21.6,-4.55,6.96,8.21,-0.401,16.6,8.26,5.42,23.5,-11
CC(C(=O)NCc1ccnc(N(C)C)c1)n1cncn1 (stereo not given),-2.02,2.7,-7.17,7.55,8.88,-0.476,17.2,-1.73,5.82,9.76,-3.72
CCc1c(C)sc(NC(=O)CN2CCN(CC)CC2)c1C(=O)OC,-1.97,-12.5,-2.07,3.39,2.62,0,-2.46,-12.9,0,-2.56,2.67
